KLF5 inh = suppresses KLF5 promoter-driven expression. DLD-1 KLF5 promoter-luciferase reporter, luminescence. inhibition, % at 5 µM. 290,000 tested, 0.23% active. AID 1700;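 active = inhibition above a per-plate limit of that plate's mean compound inhibition plus 3 SD, cut at about 60% in these data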;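 note: 0% = DMSO wells and 100% = LY294002 at 200 µM; higher means less KLF5 promoter-driven luciferase light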
Jurkat NFkB inh = lowers PMA/ionomycin-induced NF-kB signal in Jurkat cells. 330,000 tested, 0.53% active. PMA/ionomycin-induced NF-kB luciferase reporter, luminescence. inhibition, % at 4 µM; in the data active = inhibition above about 50%
ANO1 activ = mouse TMEM16A channel activation, primary screen; 340,000 tested, 0.3% active; HEK293 TMEM16A/YFP-H148Q/I152L, iodide quench fluorescence; stronger effect = lower value; B-score at 10 µM;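 active = fluorescence-ratio B-score plate-corrected deviation score at least 3 library SD below zero, with starting fluorescence score within 5 deviations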;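 note: channel opened by trigger with iodide after compound preincubation; score built on the fluorescence ratio of max minus min over baseline; more negative score means more quench and so TMEM16A activation or potentiation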
Target sequence (Q8BHY3 whole entry, looked up): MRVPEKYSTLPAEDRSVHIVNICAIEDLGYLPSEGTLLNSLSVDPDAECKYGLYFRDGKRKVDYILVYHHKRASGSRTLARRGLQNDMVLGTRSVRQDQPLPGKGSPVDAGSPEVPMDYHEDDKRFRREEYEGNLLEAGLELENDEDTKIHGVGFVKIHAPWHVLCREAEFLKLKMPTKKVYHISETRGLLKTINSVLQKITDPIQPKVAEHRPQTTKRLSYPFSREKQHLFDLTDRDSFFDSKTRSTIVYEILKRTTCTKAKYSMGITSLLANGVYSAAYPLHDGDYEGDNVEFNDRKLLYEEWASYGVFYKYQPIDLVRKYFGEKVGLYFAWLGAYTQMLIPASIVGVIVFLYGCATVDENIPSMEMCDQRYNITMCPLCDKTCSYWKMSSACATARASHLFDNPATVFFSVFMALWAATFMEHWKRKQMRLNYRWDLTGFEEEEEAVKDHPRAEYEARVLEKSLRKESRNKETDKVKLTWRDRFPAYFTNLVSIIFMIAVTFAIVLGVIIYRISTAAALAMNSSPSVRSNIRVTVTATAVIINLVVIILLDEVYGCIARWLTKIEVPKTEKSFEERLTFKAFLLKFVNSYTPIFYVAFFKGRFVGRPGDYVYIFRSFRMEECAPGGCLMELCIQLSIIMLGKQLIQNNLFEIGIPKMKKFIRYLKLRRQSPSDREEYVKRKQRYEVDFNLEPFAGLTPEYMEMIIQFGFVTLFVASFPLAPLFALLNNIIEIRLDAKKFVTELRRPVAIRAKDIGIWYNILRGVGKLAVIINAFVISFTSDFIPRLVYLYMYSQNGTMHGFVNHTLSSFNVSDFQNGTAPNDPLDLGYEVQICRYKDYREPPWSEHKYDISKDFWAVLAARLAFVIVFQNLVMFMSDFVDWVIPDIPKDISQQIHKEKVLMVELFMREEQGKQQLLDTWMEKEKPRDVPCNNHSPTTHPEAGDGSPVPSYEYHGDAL
TMEM16A inh = blocks the mouse calcium-activated chloride channel TMEM16A. Q8BHY3. AID 588511. HEK293 TMEM16A/YFP iodide influx fluorescence, ionomycin. normalized B-score (activity score, 25-100; higher = stronger inhibition) at 10 µM. 310,000 tested, 1.2% active;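 active = ratio plate-corrected score three or more library SD toward inhibition, starting fluorescence score within five deviations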;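 note: score derived from kinetic fluorescence span divided by baseline fluorescence per well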
697 NFkB inh = lowers PMA/ionomycin-induced NF-kB signal in 697 B cells; inhibition, % at 4 µM; 697 B-cell NF-kB luciferase reporter, 16 h; AID 435022; 330,000 tested, 0.33% active; in the data active = inhibition above about 35%
aSyn 5UTR inh = 5' untranslated region of α-synuclein, MLPCN primary screen | inhibition, % (tested at 7.5 µM) | 300,000 tested, 0.82% active | AID 1813 | alpha-synuclein 5'UTR reporter, inhibitor activity; in the data active = inhibition above about 60%;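 note: H4 neuroglioblastoma cells stably carrying SNCA 5'UTR luciferase fusion; 0% = DMSO wells and 100% = positive control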
TMEM16A reconf = reconfirmed blocker of mouse TMEM16A calcium-activated chloride channel; shares compounds with TMEM16A inh; HEK293 TMEM16A/YFP-H148Q, iodide quench fluorescence; ionomycin added to raise cell calcium; inhibition, % at 10 µM; 2,300 tested, 39% active; AID 652189;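 active = mean duplicate percent inhibition, scaled so buffer wells are 0 and the reference blocker 100, over three buffer SD above buffer mean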
HEK293 Ca mobil = calcium mobilization counter-screen hit for TMEM16A inhibitor series. calcium response (% of ionomycin), % at 10 µM. TMEM16A/YFP HEK293, Fluo4 calcium mobilization. shares compounds with TMEM16A inh. 2,300 tested, 2% active. AID 652231;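 active = duplicate-averaged calcium signal over 20% of the ionomycin maximum, relative to buffer baseline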;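 note: each well's signal is peak minus trough fluorescence divided by its pre-addition baseline; 0% = buffer wells and 100% = ionomycin wells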
YFP-HEK293 quench = counter-screen for TMEM16A inhibitors: effect in parental YFP-HEK293 cells; shares compounds with TMEM16A inh; iodide YFP quench, ionomycin; YFP ratio F(max-min)/F0 at 10 µM; 2,300 tested, under 10 active; AID 652233;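 active = yellow fluorescent protein signal ratio exceeding the buffer control mean by over 5 SD of those controls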;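 note: ratio is mean of duplicate wells from kinetic YFP trace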
ClC-1 rat inh = blocks the rat ClC-1 voltage-dependent chloride channel | ratio percent, % at 10 µM | 2,300 tested, under 10 active | CHO ClC-1-YFP, iodide influx fluorescence quench; iodide control reads 0, buffer control 100 | shares compounds with TMEM16A inh;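 active = duplicate-mean ratio percent above the mean of iodide-only control wells, which defines zero, plus 5 of their SD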;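 note: higher percent means stronger block of ClC-1 iodide influx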
* marks the source's active call; other numbers are inactive results; i = inactive; · = not tested or not shown. This is a sample that favours compounds with a hit; in the whole collection about 2.5% have one here.

SMILES | KLF5 inh | Jurkat NFkB inh | ANO1 activ | TMEM16A inh | 697 NFkB inh | aSyn 5UTR inh | TMEM16A reconf | HEK293 Ca mobil | YFP-HEK293 quench | ClC-1 rat inh
COc1ccc(C(C)(C)C)cc1NC(=O)CCc1c(C)noc1C | · | -3 | i | · | -10 | · | · | · | · | ·
O=c1oc(CCCO)cc2ccccc12 | · | -3 | i | · | 17 | · | · | · | · | ·
COc1ccc(Cl)cc1NC(=O)CSc1nnc(Cc2ccc(C)cc2)c(=O)[nH]1 | · | 0 | i | 25* | 2 | -2 | i | i | -0.94 | -17
O=C(COC(=O)[C@@H]1CCCN1C(=O)c1cccs1)Nc1ccc(Br)cc1 | · | 11 | i | · | -19 | · | · | · | · | ·
Cc1[nH]n2c(=O)cc(-c3ccc([N+](=O)[O-])cc3)nc2c1-c1ccccc1 | 1 | 5 | i | i | 3 | -8 | · | · | · | ·
COc1ccc(N/C(=C2\CCCC2=O)C2CCCCC2)cc1 | · | -29 | i | i | -24 | -3 | i | i | -1 | -15
COc1ccc(Br)cc1C(=O)Nc1ccccc1N1CCCC1 | · | 1 | i | 100* | 9 | 4 | 24%* | i | -0.99 | -14
CCOC(=O)c1ccccc1NC(=O)CSc1nnc(COc2ccccc2C)n1C | -4 | 11 | i | 25* | 11 | 34 | i | i | -1.2 | -8
O=C(COC(=O)C12CC3CC(CC(C3)C1)C2)Nc1ccc(OC(F)F)cc1 | -7 | -1 | i | 25* | 18 | -15 | i | i | -1.3 | -12
Cc1ccc(C(=O)Nc2cccnc2)cc1S(=O)(=O)N1CCCCCC1 | -27 | -32 | i | i | -18 | -29 | · | · | · | ·
COc1ccc(C(=Cc2cc(OC)c(OC)cc2[N+](=O)[O-])C(=O)O)cc1 | · | · | i | · | · | · | · | · | · | ·
CCCc1cc(C(=O)N2CCN(c3ccc(C(F)(F)F)cn3)CC2)sc1C | -22 | -2 | i | 100* | 11 | 14 | i | i | -1.2 | -6
O=C(c1ccco1)N1CCCC(c2nc(-c3ccc(S(=O)(=O)NCc4ccccc4)cc3)no2)C1 (configuration not stated) | -20 | 25 | i | 25* | -12 | 27 | 44%* | i | -1 | -16
O=C(N/N=C/c1ccc(Cl)cc1Cl)c1ccncc1 | -29 | -4 | i | i | -31 | -3 | · | · | · | ·
COc1ccc(CC(=O)Nc2cccc(-c3nnc(-c4ccccc4)o3)c2)cc1OC | -72 | · | i | · | · | -28 | · | · | · | ·
Cc1nc2cc(-c3cccc(F)c3)nn2c(C)c1CCC(=O)NC(C)c1ccc2c(c1)OCCO2 (configuration not stated) | 6 | -3 | i | i | 19 | 29 | · | · | · | ·
COc1ccc(O)c(C(=O)c2coc(=N)c(C(=O)Nc3ccc(SC(F)F)cc3)c2)c1 | -30 | 18 | i | i | 0 | -15 | i | i | -1.1 | -58
CC(C)Cn1c(Cc2ccccc2)n[nH]c1=S | -32 | 9 | i | 100* | 5 | 12 | i | i | -1.2 | -4
COC(=O)c1sc(NC(=O)c2cc(-c3ccccc3)nc3ccccc23)c(C#N)c1C | -6 | -6 | i | 100* | 21 | 27 | 42%* | i | -1 | -22
CC(=O)c1ccc(N2CCN(C(=S)Nc3ccccc3)CC2)cc1 | -32 | -3 | i | 100* | 25 | 0 | i | i | -0.99 | -6
Cc1[nH]n(-c2ccccc2)c(=O)c1C(c1ccc(O)c([N+](=O)[O-])c1)c1c(C)[nH]n(-c2ccccc2)c1=O | -21 | -4 | i | 100* | 6 | 13 | 34%* | i | -0.92 | -12
O=C(NNC(=O)c1cccnc1SCc1cccc([N+](=O)[O-])c1)c1ccc(F)cc1 | 8 | -7 | i | i | -10 | -1 | · | · | · | ·
Brc1ccccc1-n1nnc(-c2cccnc2)n1 | -45 | -37 | i | i | -22 | -76 | · | · | · | ·
COc1ccc(NC(=O)Nc2cc(C)ccn2)cc1 | · | · | i | · | · | · | · | · | · | ·
O=C(O)c1ccc(COc2ccccc2Cl)cc1 | -24 | -15 | i | i | 3 | -15 | · | · | · | ·
SMILES | KLF5 inh | Jurkat NFkB inh | ANO1 activ | TMEM16A inh | 697 NFkB inh | aSyn 5UTR inh | TMEM16A reconf | HEK293 Ca mobil | YFP-HEK293 quench | ClC-1 rat inh
Cc1ccccc1-c1nc(-c2ccc(NC(=O)c3cccs3)cc2)no1 | -84 | -56 | i | i | -31 | -187 | i | i | -1 | -7
COCc1c(C(=O)OCC(=O)c2c(N)n(CC(C)C)c(=O)n(C)c2=O)oc2ccccc12 | -24 | 6 | i | 25* | -6 | 16 | i | i | -1.2 | -12
O=C(CN1CCN(c2ccc(O)cc2)CC1)N(C1CC1)C1CCS(=O)(=O)C1 (configuration not stated) | · | 2 | i | · | 13 | · | · | · | · | ·
CC1CCCC(NC(=O)/C=C/c2c(F)cccc2Cl)C1C (configuration not stated) | · | -50 | i | i | -82 | -41 | · | · | · | ·
Cc1ccc(C2CN(CCC(N)=O)C(=O)CO2)cc1 (configuration not stated) | · | -10 | i | i | 20 | · | · | · | · | ·
CC(=O)NC12CC3CC(C1)CC(C(=O)OCC(=O)Nc1ncc(Cl)c(C)c1Cl)(C3)C2 | -54 | -19 | i | i | 8 | -2 | · | · | · | ·
COc1cccc(N/C=C(\C#N)c2ccc(OCCCF)cc2)c1 | -44 | -13 | i | 100* | 2 | -1 | i | i | -0.87 | -1
O=C(COc1ccc(Cl)cc1)Nc1ccc(Cc2ccncc2)cc1 | 5 | 6 | i | 25* | 6 | 17 | 17%* | i | -1 | -4
Cc1cc(Br)ccc1SCC(=O)OCC(=O)Nc1ccc2[nH]c(=O)[nH]c2c1 | · | -3 | i | · | -2 | · | · | · | · | ·
CC(=O)c1ccc(N2CCN(C(=O)Nc3ccc(C(C)C)cc3)CC2)cc1 | 2 | 27 | i | 100* | -26 | 24 | 29%* | i | -0.94 | -3
CC(N)=Nc1ccc([N+](=O)[O-])cc1 | -19 | -16 | i | i | 12 | 6 | · | · | · | ·
Cc1cc(N=Nc2ccccc2C(=O)O)c(C)c(C)c1O | 13 | 8 | i | i | -9 | 13 | 53%* | i | -1.2 | -18
CCOC(=O)C(CSCC(=O)c1ccc(Cl)cc1)NC(=O)OC(C)(C)C (configuration not stated) | -17 | -18 | i | 100* | -2 | -19 | i | i | -1 | -4
COc1ccc(CNC(=O)c2ccc(N3CCCC3=O)cc2)cc1 | -53 | -13 | i | 100* | -12 | -71 | i | i | -1.2 | 2
Cc1ccc(NC(=O)CCc2c[nH]c3ccccc23)nc1 | 51 | 41 | i | i | -223 | 2 | · | · | · | ·

High-throughput results deposited in PubChem BioAssay by several laboratories.
